Assay results reported in PubChem BioAssay (NCATS).
Where “and” joins values, the source holds several entries; their conditions need not be identical. Equal entries are not always repeated. Records with an inconclusive call do not appear. Entries that show only a call come without a potency. A number with no mark means an inactive call. Calls of active or inactive are those of the source. The call rests on the fitted dose curve; in most records, active means well fitted curve in the direction sought with a large enough effect; inconclusive means small, poorly fitted or top-dose-only effect, or another doubt; inactive means no such curve, though single readings can be large; an effect the other way counts as inactive or inconclusive.

Tests used:
[1] = molecular target: Cytochrome P450 3A7 (Homo sapiens) (UniProt P24462); experiment: Cytochrome P450 family 3 subfamily A member 7 (CYP3A7) small molecule antagonists: luciferase biochemical qHTS assay (AID 1963596); conditions: P450-Glo CYP3A7 enzyme luminescence, 1 h; series mostly up to 57.4 µM; further: nearly all actives have a fitted effect of over 40% in size
Method in brief: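 Luminescence read-out (relative luminescence units) after 20 min with detection reagent, which stops the reaction. Enzyme, proluciferin substrate and compound preincubated 10 min, RT; NADPH regeneration system then started 1 h reaction. Ketoconazole as positive control.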

[2] = Viability qHTS for spleen associated tyrosine kinase inhibitor (SYKi) naive MV4-11 cells (AID 1963823); conditions: MV4-11 AML viability, CellTiter-Glo luminescence, 72 h; series mostly up to 45 µM; further: nearly all actives have a fitted effect of over 40% in size; further: potency means the concentration at half of the fitted maximal effect
Method in brief: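 Seeding of 500 SYKi-naive MV4-11 cells per well onto pre-dispensed compounds preceded a 72 hr incubation at 37 C. Luminescent CellTiter-Glo signal, read after 10 min at room temperature, reflected viable cells.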

[3] = Cellular viability qHTS for adrenocortical cancer (ACC) cell line SW-13 (AID 1963989); conditions: SW-13 ACC cells viability, CellTiter-Glo, 48 h; activity (max response): hits give low values; further: nearly all actives have a fitted effect of over 65% in size; further: potency means the concentration at half of the fitted maximal effect;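 on activity (max response): cells grown in serum-free medium with ITS supplement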
Method in brief: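 Viability was read as CellTiter-Glo luminescence after 48 h compound treatment (up to 46 uM final) of SW-13 cells grown serum-free; titration curves were fit with a four-parameter logistic model to give IC50 and efficacy.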

[4] = Cellular viability qHTS for adrenocortical cancer (ACC) cell line NCI-H295R (AID 1963990); conditions: CellTiter-Glo ATP luminescence, 48 h; series mostly up to 46.1 µM; further: nearly all actives have a fitted effect of over 60% in size; further: potency means the concentration at half of the fitted maximal effect
Method in brief: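 CellTiter-Glo ATP luminescence, read 48 h after compound addition, measured viability of NCI-H295R adrenocortical cells grown serum-free with ITS. Final concentrations spanned up to 46 uM. Data normalized to DMSO and doxorubicin, fitted for IC50 and maximal response.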

Sequence of Cytochrome P450 3A7 (Homo sapiens) (P24462 whole entry, looked up): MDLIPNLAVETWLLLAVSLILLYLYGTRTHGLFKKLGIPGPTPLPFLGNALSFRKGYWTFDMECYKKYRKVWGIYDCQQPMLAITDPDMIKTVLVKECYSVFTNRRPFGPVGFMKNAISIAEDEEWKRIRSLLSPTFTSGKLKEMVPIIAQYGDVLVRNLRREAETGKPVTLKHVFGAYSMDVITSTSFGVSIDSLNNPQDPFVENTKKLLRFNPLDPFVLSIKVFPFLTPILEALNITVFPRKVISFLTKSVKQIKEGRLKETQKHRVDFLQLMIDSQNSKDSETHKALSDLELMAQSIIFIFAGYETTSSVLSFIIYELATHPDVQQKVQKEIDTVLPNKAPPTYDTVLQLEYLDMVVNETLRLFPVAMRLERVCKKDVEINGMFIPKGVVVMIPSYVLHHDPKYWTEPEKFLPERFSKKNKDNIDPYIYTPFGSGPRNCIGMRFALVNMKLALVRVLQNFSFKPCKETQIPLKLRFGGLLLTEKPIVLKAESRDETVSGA

Q: Which Potency [1] does the source give for `CCOc1cc(OCC)c(C(=O)CCC(=O)O)cc1OCC` here?
A: The Potency was “inactive”.

Q: What about the Potency [2] of the same molecule?
A: Its Potency is “inactive”.

Q: What about the activity (max response) [3] of the same molecule?
A: The activity (max response) was 6%.

Q: What about the Potency [4] of the same molecule?
A: Its Potency is “inactive”.

Q: Which Potency [1] does the source give for `CN1C(=O)CC(c2ccccc2)C1=O` (centres undefined) here?
A: The Potency was “inactive”.

Q: What about the Potency [2] of the same molecule?
A: The Potency was “inactive”.

Q: And the activity (max response) [3]?
A: Its activity (max response) is 5.01%.

Q: What about the Potency [4] of the same molecule?
A: The Potency was “inactive”.

Q: With `CCC1(c2ccccc2)C(=O)NCNC1=O` as the molecule, how does the Potency [1] read?
A: The Potency was “inactive”.

Q: And the Potency [2]?
A: The Potency was “inactive”.

Q: What about the activity (max response) [3] of the same molecule?
A: Its activity (max response) is 8.13% and -10.5%.

Q: What about the Potency [4] of the same molecule?
A: The Potency was “inactive”.

Q: What does the source list for `N#CSCC(=O)O`?
A: Potency [1]: inactive; Potency [2]: inactive; activity (max response) [3]: 4.51%; Potency [4]: inactive

Q: For `COc1cc2c(NC3CCN(CC4CCCCC4)CC3)nc(N3CCCN(C(C)C)CC3)nc2cc1OCCCN1CCCCC1`, which Potency [1] is on record?
A: Its Potency is “inactive”.

Q: What about the Potency [2] of the same molecule?
A: The Potency was 2.59 µM (active).

Q: And the Potency [3]?
A: The Potency was 7.08 µM (active).

Q: What about the Potency [4] of the same molecule?
A: The Potency was 22.4 µM (active).

Q: For `CCCSc1ccc2nc(NC(=O)OC)[nH]c2c1`, which Potency [1] is on record?
A: The Potency was “inactive”.

Q: What about the Potency [2] of the same molecule?
A: Its Potency is 0.668 µM (active).

Q: What about the Potency [3] of the same molecule?
A: The Potency was 0.366 µM (active).

Q: And the Potency [4]?
A: The Potency was 0.82 µM (active).

Q: Which Potency [1] does the source give for `O=C(O)CCC(=O)OC[C@@H](NC(=O)C(Cl)Cl)[C@H](O)c1ccc([N+](=O)[O-])cc1` here?
A: Its Potency is “inactive”.

Q: What about the Potency [2] of the same molecule?
A: The Potency was “inactive”.

Q: And the activity (max response) [3]?
A: The activity (max response) was -6.44%.

Q: And the Potency [4]?
A: The Potency was “inactive”.

Q: Which Potency [1] does the source give for `COC(=O)c1cc(Cl)ccc1OC` here?
A: Its Potency is “inactive”.

Q: What about the Potency [2] of the same molecule?
A: Its Potency is “inactive”.

Q: What about the activity (max response) [3] of the same molecule?
A: The activity (max response) was -2.06%.

Q: What about the Potency [4] of the same molecule?
A: Its Potency is “inactive”.

Q: With `Nc1ncnc2c1ncn2[C@@H]1O[C@H](COP(=O)(O)O)[C@@H](O)[C@H]1O` as the molecule, how does the Potency [1] read?
A: Its Potency is “inactive”.

Q: What about the Potency [2] of the same molecule?
A: The Potency was “inactive”.

Q: And the activity (max response) [3]?
A: The activity (max response) was 5.55%.

Q: And the Potency [4]?
A: The Potency was “inactive”.

Q: With `C/C=C/C(=O)N(CC)c1ccccc1C` as the molecule, how does the Potency [1] read?
A: The Potency was “inactive”.

Q: And the Potency [2]?
A: Its Potency is “inactive”.

Q: What about the activity (max response) [3] of the same molecule?
A: The activity (max response) was 5.92% and 3.5%.

Q: And the Potency [4]?
A: Its Potency is “inactive”.

Q: What does the source list for `CNCc1ccc(C)c(NC(=O)c2ccc(Nc3nc(-c4ccccc4)c4ccccc4n3)cc2)c1`?
A: Potency [1]: inactive; Potency [2]: 7.42 µM (active); Potency [3]: 28.2 µM (active); Potency [4]: 6.31 µM (active)
